# According to publication PMC8384837, “Expanding the binding specificity for RNA recognition by a PUF domain”:
# Biological target: PUM1 PUF domain R4-GPS (Homo sapiens, UniProt Q14671 828-1176, N971G;H972P;Q975S)
# Experiment: yeast three-hybrid, YBZ-1, SC-Leu-His + 0.5 mM 3-AT, 4 days
# Details: tags: N-Gal4 AD-HA kept; label: inside an RPR1-promoter hybrid RNA with tandem MS2 sites; ssRNA
# Method in brief: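 The interaction score is the log change in how often each variant appears, from input to selection. Frequencies came from PCR-amplified, Illumina-sequenced repeat regions of Pumilio-1 PUF domain libraries grown in strain YBZ-1 (LexA–MS2 coat fusion, HIS3 reporter) alongside matching RNA elements. Input plates were SC-Leu and selection plates were SC-Leu-His + 0.5 mM 3-AT, each for four days, and the log2 calculation used a pseudocount of 1 where a variant was absent.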
# Chain of PUM1 PUF domain R4-GPS (Q14671 828-1176 N971G/H972P/Q975S): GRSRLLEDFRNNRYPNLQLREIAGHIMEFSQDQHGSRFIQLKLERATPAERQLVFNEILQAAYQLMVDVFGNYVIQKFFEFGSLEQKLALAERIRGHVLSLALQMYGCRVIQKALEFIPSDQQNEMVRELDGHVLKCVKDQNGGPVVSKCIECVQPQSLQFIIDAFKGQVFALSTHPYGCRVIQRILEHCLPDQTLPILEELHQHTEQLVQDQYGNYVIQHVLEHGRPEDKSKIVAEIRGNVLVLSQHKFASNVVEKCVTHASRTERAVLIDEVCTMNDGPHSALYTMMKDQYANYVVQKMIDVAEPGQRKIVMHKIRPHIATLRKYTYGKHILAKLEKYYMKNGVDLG
row,Sequence,binding signal
1,GGCUAGAACUAGUGGAUCCCCCGGCGCCCGGCGGCUCGAGCCCGGGUAAGUGUACAUAGUCUGCAUGCCGCCGGGCGCCAUGCCUGCAGGUCGACUCUAGAAAACAUG,1.84 log2 enrichment (interaction score)
2,GGCUAGAACUAGUGGAUCCCCCGGCGCCCGGCGGCUCGAGCCCGGGUAAGUGUAUAUAGUCUGCAUGCCGCCGGGCGCCAUGCCUGCAGGUCGACUCUAGAAAACAUG,2.94 log2 enrichment (interaction score)
3,GGCUAGAACUAGUGGAUCCCCCGGCGCCCGGCGGCUCGAGCCCGGGUAAGUGUAAAUAGUCUGCAUGCCGCCGGGCGCCAUGCCUGCAGGUCGACUCUAGAAAACAUG,4.4 log2 enrichment (interaction score)
